The record followed here is PubChem BioAssay (NCATS).

For experiment [1], the target named is Lysosomal acid glucosylceramidase (Homo sapiens) (UniProt P04062). Briefly: Glucocerebrosidase-p2 (AID 348; in the data active means potency below about 10 µM; further: potency means the concentration at half of the fitted maximal effect). The note with it: purified GBA, blue fluorogenic substrate, 40 min. The essentials: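 Compounds titrated from 0.6 nM upwards against 0.2 nM enzyme in pH 5.9 citric acid/KH2PO4, taurocholate, tween-20; blue fluorogenic substrate 80 uM, 40 min room temperature, stopped and read Ex 365/Em 440 for AC50.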
Lysosomal acid glucosylceramidase (Homo sapiens), sequence (P04062 whole entry, looked up): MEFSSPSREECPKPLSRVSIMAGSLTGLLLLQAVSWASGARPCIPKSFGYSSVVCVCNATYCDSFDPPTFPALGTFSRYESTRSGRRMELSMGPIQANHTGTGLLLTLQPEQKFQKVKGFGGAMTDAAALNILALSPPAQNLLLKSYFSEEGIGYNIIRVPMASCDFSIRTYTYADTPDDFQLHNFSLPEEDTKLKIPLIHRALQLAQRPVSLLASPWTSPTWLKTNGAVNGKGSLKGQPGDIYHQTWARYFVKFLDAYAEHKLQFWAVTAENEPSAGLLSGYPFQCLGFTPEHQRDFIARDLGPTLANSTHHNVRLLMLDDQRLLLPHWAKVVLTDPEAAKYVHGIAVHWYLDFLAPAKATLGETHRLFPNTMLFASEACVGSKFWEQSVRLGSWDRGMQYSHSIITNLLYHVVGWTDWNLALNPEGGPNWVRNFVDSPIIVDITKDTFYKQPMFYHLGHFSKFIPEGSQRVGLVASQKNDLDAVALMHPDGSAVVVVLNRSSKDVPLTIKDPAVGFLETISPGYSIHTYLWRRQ

The nature of experiment [2]: AP1 Signaling Pathway (AID 357).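 Further: ME-180 reporter cells stimulated with EGF at its EC50 level; on the % scale 0 is the no-effect control and ±100 the full control effect.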 To be noted: ME-180 AP-1-bla reporter, EGF-induced, beta-lactamase ratio, 5 h; series mostly up to 17.2 µM. The method in brief:
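A ratiometric CCF4 readout (405 nm excitation; 460 and 530 nm emission) quantified AP-1-driven beta-lactamase in ME-180 cells after 5 h with compound and EC50 EGF; AC50 values were derived for activators and inhibitors.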

For experiment [3], the target named is Cytochrome P450 1A2 (Homo sapiens) (UniProt P05177). Briefly: p450-cyp1a2 (AID 410; calls by dose curve; further: potency means the concentration at half of the fitted maximal effect;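 on activity change, negative = inhibition: -100% = full effect of reference inhibitor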). To be noted: recombinant CYP1A2, luciferin-ME demethylation, luminescence; series mostly up to 25.6 µM. The method in brief: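 Inhibition was calculated relative to 57 uM furafylline (full inhibition). The reaction used human CYP1A2 at 20nM with Luciferin-ME at its Km, 100uM, driven by an NADPH-regenerating system for 60 min at room temperature.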
Cytochrome P450 1A2 (Homo sapiens), sequence (P05177 whole entry, looked up): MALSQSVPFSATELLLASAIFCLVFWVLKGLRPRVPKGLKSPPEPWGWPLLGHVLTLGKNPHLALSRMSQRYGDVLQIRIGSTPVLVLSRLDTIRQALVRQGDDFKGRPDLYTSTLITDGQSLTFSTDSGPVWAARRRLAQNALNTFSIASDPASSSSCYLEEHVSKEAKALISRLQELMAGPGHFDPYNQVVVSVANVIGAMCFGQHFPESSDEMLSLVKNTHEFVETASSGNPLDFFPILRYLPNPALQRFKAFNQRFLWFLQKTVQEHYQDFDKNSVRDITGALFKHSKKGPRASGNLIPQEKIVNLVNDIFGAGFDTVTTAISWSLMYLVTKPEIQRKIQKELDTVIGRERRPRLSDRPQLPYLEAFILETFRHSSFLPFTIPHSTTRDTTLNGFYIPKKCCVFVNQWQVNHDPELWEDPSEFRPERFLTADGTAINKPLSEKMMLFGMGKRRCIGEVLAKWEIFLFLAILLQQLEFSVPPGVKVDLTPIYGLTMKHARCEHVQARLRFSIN

Experiment [4] in a line: Stat Signaling Pathway (AID 446).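 Further: ME-180 cervical cancer cells given 40 pM IL-6 alongside compound; SIE-controlled beta-lactamase reporter measured as 460/530 nm FRET emission ratio; on the % scale 0 is the no-effect control and ±100 the full control effect.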 The note with it: ME-180 SIE beta-lactamase reporter, IL-6 stimulated, 5 h; series mostly up to 17.2 µM. The essentials:
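Reporter line: ME-180 cervical carcinoma, SIE-beta-lactamase. Treatment: compound with 40 pM IL-6, 5 hrs, 37 C, in low-serum OPTI-MEM with 10 mM HEPES pH 7.3. Detection: 460/530 nm fluorescence.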

In experiment [5] the target is Mitogen-activated protein kinase 10 (Mus musculus) (UniProt Q61831). Kind of experiment: JNK3 AlphaScreen Assay (AID 530).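 Further: kinase came from lysate of stimulated human HepG2 cells; signal reports phosphorylation of biotinylated GST-cJun 1-79 at Ser73 with 10 µM ATP; on the % scale 0 is the no-effect control and ±100 the full control effect.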 To be noted: JNK3 lysate, c-Jun phosphorylation; series mostly up to 57.1 µM. The essentials:
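qHTS format: compounds tested as titrations against IL-1beta/TNF-alpha-activated HepG2 lysate JNK3 with biotin-GST-cJun substrate and 10 uM ATP at room temperature. Loss of anti-phospho-cJun AlphaScreen signal indicates inhibition.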
On the technique in general: In Alpha technology, singlet oxygen from a donor bead excites a nearby acceptor bead.

Experiment [6] deals with 3',5'-cyclic-AMP phosphodiesterase 4B (Homo sapiens) (UniProt Q07343). Briefly: qHTS Assay for Inhibitors of PDE-IV (AID 607; active means well fitted activation curve with a large enough effect in the main read-out, with a control signal flat, not every such curve was filed as active; further: % of control where 0% means no effect). To be noted: HEK293 ACTOne CNG channel cells, membrane potential fluorescence; series mostly up to 22.9 µM. The method in brief:
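Cell-based read-out of cAMP via a modified cyclic nucleotide-gated channel and membrane potential dye (535/590 nm) in HEK293 cells expressing PDE4 endogenously. Compounds tested up to 22.9 uM final; 100 uM RO 20-1724 reference.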

Experiment [7] in a line: qHTS Assay for Lipid Storage Modulators (AID 1519; calls by dose curve). To be noted: Drosophila S3 cells, BODIPY lipid droplet/cell ratio, laser cytometry, cells loaded with oleic acid; for activity change, negative = inhibition: at 57.5 µM (top of the series). The method in brief:
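Cells seeded at 5,000 per well were treated with compounds over a concentration series and loaded with oleic acid (400 uM, as added). Lipid droplet fluorescence (488 nm excitation, 500-530 nm channel) was read by laser-scanning cytometry and normalized to 20 uM Triacsin C.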
Background: Quantitative high-throughput screening tests each substance at several concentrations.

Experiment [8] can be described thus: Primary qHTS for small molecule stabilizers of the endoplasmic reticulum resident proteome: Secreted ER Calcium Modulated Protein (SERCaMP) assay (AID 1508630; active means well fitted curve in the direction sought with a large enough effect; an effect the other way counts as inactive or inconclusive; further: on the % scale 0 is the no-effect control and ±100 the full control effect). To be noted: SH-SY5Y GLuc-SERCaMP (Gaussia luciferase released on ER calcium loss) secretion, thapsigargin, luminescence; series mostly up to 38.4 µM. The essentials: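 GLuc-SERCaMP-expressing SH-SY5Y cells, pretreated 16 h with compound, are challenged with thapsigargin to empty ER calcium stores; after 4 h, coelenterazine is added directly to the medium and luminescence is imaged.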

Experiment [9] deals with HIV-1 nucleocapsid protein NCp7 (binding to TG oligonucleotide). Briefly: HIV Nucleocapsid (AID 346; call rule not given here;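 further: potency means the concentration at half of the fitted maximal effect; potency is for inhibitors that block NC binding and lower polarization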). The note with it: HIV-1 NC / fluorescein-TGTGTGTG probe, fluorescence polarization. The essentials:
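Fluorescence polarization readout: labelled TG4xF oligo (10 nM) with 100 nM nucleocapsid protein, high-salt (250mM NaCl) Hepes pH 7.5 buffer containing zinc and fresh reducing agents. Compounds added by pin tool; incubation 1 hr, room temperature.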
Background: Polarisation of emitted light reports the rotation of a fluorescent probe.

The target in experiment [10] is Glucocorticoid receptor (Homo sapiens) (UniProt P04150). Kind of experiment: GR-EFC Redistribution (AID 451; calls by dose curve; further: potency means the concentration at half of the fitted maximal effect). The note with it: CHO-K1 GR-EFC translocation, beta-gal luminescence, 2 h. The method in brief: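 CHO-K1 cells expressing nuclear EA and GR-ED fragments of b-gal; compounds titrated up to 46 uM final, 2 h at 37 C. GR nuclear translocation read as complemented b-gal luminescence after 1 h RT detection.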
Glucocorticoid receptor (Homo sapiens), sequence (P04150 whole entry, looked up, the tested form may be a part): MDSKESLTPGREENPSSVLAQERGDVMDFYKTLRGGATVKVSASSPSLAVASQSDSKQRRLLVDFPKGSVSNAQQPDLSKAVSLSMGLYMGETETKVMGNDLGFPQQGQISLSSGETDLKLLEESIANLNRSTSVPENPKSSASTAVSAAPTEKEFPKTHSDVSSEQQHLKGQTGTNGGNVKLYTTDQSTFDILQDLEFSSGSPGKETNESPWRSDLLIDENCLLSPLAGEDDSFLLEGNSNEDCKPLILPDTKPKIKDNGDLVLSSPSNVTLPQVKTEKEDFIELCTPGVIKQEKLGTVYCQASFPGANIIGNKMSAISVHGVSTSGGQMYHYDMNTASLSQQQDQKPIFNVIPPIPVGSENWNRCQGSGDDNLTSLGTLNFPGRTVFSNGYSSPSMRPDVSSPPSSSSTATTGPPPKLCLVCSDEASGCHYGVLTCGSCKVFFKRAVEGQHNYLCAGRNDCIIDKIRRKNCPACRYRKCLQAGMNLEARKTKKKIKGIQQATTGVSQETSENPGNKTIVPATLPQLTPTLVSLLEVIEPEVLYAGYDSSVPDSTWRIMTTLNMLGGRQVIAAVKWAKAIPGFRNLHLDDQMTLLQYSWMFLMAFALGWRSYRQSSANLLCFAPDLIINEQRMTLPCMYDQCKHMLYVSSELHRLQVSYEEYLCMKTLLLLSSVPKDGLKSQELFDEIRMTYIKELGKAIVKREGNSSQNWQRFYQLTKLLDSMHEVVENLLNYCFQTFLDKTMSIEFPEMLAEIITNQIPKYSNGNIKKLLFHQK

Experiment [11] concerns the target Cytochrome P450 2C9 (Homo sapiens) (UniProt P11712). Briefly: qHTS Assay for Inhibitors and Substrates of Cytochrome P450 2C9 (AID 883; active means well fitted curve in the direction sought with a large enough effect; an effect the other way counts as inactive or inconclusive; further: potency means the concentration at half of the fitted maximal effect; nearly all actives have a fitted effect of over 60% in size). The note with it: recombinant CYP2C9, luciferin-H luminescence, 60 min; series mostly up to 57.1 µM. The method in brief:
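10nM CYP2C9 + 100uM Luciferin-H (=KM), 25mM KPO4; cpd 10 min 37C; NADPH regen, 60 min 37C; stop/detect with P450 Glo-Buffer 20 min; luminescence. Norm. to 57uM sulphaphenazole as full inhibition.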

For experiment [12], the target named is Cytochrome P450 3A4 (Homo sapiens) (UniProt P08684). Kind of experiment: qHTS Assay for Activators of Cytochrome P450 3A4 (AID 885; active means well fitted curve in the direction sought with a large enough effect; an effect the other way counts as inactive or inconclusive; further: nearly all actives have a fitted effect of over 65% in size; further: potency means the concentration at half of the fitted maximal effect). The note with it: recombinant CYP3A4, Luciferin-PPXE luminescence, 60 min; series mostly up to 57.1 µM. The method in brief: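 Signal was normalized against complete inhibition by 57 uM ketoconazole. The reaction used 20nM CYP3A4 with 25uM Luciferin-PPXE, 10-min compound preincubation and a 60-min NADPH-supported step at RT.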
Cytochrome P450 3A4 (Homo sapiens), sequence (P08684 whole entry, looked up): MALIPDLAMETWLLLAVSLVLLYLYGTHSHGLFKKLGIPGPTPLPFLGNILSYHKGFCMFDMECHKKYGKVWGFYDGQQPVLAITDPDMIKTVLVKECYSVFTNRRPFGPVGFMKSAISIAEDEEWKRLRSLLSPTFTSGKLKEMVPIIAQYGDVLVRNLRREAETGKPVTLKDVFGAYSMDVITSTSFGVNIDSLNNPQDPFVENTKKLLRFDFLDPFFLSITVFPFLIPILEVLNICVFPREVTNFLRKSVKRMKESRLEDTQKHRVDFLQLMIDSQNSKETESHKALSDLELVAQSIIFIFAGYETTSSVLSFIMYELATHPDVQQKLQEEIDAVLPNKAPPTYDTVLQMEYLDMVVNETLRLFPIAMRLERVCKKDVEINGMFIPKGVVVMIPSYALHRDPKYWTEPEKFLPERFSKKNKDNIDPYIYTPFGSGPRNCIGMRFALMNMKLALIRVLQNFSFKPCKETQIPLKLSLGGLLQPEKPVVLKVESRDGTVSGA

Experiment [13] is described as follows: NFAT Signaling Pathway (AID 444). The note with it: Jurkat NFAT-bla M1, carbachol, beta-lactamase ratio, 5 h; at 7.69 µM (top of the series). The method in brief: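 Jurkat cells with NFAT-driven β-lactamase reporter and co-expressed M1 receptor, stimulated with carbachol (final 1 uM, ~EC50), compound titration, 5 h at 37 °C. CCF4 loaded 1 h at RT; 460/530 nm ratio gave %activity and AC50.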

Experiment [14] has as its target Cytochrome P450 3A4 (Homo sapiens) (UniProt P08684). Kind of experiment: qHTS Assay for Inhibitors and Substrates of Cytochrome P450 3A4 (AID 884; active means well fitted curve in the direction sought with a large enough effect; an effect the other way counts as inactive or inconclusive; further: on the % scale 0 is the no-effect control and ±100 the full control effect; nearly all actives have a fitted effect of over 50% in size). To be noted: recombinant CYP3A4, Luciferin-PPXE luminescence; series mostly up to 57.1 µM. The essentials:
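20 nM human CYP3A4 with 25 uM Luciferin-PPXE (at KM) in 200 mM KPO4, preincubated 10 min with compound; NADPH regeneration started a 60 min RT reaction. Luciferin detected by luminescence, normalized to 57 uM ketoconazole as full inhibition.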

In experiment [15] the target is Ubiquitin carboxyl-terminal hydrolase 1 (Homo sapiens) (UniProt O94782). Kind of experiment: Inhibitors of USP1/UAF1: Pilot qHTS (AID 504865; active means well fitted curve in the direction sought with a large enough effect; an effect the other way counts as inactive or inconclusive;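 further: rhodamine fluorescence freed from ubiquitin-rhodamine substrate followed over time; top concentration of the series differs between compounds; on the % scale 0 is the no-effect control and ±100 the full control effect; nearly all actives have a fitted effect of over 35% in size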). The note with it: purified USP1/UAF1, Ub-rhodamine cleavage fluorescence; series mostly up to 114 µM. The essentials:
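1nM USP1/UAF1 + cpd, 15 min RT; start w/ Ub-Rho 150nM final; kinetic FL 480/540 nm, 6 reads q60 s. Buffer 50mM HEPES pH 7.8, 0.5mM EDTA, 1mM TCEP, 0.01% Tween-20, 0.1 mg/ml BSA.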

The mark [16] stands for this setting: measured here: cell count channel max response.
Setting [17] is: measured here: lipid channel max response.

Each structure is given as a SMILES string. Results filed as inconclusive are left out. Calls of active or inactive are those of the source. Unless noted, the call rests on the fitted dose curve; in most records, active means well fitted curve in either direction with a large enough effect (not every such curve was filed as active); inconclusive means small, poorly fitted or top-dose-only effect, or another doubt; inactive means flat fitted curve, though single readings scatter.

3',5'-cyclic-AMP phosphodiesterase 4B (Homo sapiens), sequence (Q07343 whole entry, looked up): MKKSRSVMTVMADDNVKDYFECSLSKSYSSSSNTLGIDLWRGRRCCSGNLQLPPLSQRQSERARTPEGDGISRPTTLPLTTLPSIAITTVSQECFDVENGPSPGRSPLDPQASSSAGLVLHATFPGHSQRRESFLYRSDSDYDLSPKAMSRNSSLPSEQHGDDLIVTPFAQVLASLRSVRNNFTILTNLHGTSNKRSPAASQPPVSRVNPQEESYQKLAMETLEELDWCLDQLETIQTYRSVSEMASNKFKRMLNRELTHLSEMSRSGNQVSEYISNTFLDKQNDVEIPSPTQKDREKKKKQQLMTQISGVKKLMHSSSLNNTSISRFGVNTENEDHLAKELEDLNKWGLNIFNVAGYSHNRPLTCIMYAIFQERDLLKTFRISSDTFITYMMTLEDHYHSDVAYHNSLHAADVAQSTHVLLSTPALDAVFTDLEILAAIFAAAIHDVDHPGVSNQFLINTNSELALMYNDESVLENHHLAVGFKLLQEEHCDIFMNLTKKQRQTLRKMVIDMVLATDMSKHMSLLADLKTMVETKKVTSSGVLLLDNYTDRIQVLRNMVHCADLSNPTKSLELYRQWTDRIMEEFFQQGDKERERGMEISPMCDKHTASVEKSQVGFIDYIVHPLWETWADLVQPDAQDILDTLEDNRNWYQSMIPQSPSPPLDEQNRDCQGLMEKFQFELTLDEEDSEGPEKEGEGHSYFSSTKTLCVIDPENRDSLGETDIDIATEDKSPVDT
Cytochrome P450 2C9 (Homo sapiens), sequence (P11712 whole entry, looked up): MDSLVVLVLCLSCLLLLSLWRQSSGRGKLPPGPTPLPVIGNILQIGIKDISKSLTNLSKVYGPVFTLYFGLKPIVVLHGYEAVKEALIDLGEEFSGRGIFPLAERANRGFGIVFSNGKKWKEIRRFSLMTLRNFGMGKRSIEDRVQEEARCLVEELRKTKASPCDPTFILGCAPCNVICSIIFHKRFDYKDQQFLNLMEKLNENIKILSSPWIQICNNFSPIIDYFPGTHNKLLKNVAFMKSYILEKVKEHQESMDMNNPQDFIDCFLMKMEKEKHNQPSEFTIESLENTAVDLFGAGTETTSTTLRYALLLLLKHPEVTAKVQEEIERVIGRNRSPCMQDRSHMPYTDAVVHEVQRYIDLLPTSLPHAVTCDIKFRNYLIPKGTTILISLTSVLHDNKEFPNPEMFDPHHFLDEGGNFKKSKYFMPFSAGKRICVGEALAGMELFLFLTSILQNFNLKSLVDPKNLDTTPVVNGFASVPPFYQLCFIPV
Ubiquitin carboxyl-terminal hydrolase 1 (Homo sapiens), sequence (O94782 whole entry, looked up): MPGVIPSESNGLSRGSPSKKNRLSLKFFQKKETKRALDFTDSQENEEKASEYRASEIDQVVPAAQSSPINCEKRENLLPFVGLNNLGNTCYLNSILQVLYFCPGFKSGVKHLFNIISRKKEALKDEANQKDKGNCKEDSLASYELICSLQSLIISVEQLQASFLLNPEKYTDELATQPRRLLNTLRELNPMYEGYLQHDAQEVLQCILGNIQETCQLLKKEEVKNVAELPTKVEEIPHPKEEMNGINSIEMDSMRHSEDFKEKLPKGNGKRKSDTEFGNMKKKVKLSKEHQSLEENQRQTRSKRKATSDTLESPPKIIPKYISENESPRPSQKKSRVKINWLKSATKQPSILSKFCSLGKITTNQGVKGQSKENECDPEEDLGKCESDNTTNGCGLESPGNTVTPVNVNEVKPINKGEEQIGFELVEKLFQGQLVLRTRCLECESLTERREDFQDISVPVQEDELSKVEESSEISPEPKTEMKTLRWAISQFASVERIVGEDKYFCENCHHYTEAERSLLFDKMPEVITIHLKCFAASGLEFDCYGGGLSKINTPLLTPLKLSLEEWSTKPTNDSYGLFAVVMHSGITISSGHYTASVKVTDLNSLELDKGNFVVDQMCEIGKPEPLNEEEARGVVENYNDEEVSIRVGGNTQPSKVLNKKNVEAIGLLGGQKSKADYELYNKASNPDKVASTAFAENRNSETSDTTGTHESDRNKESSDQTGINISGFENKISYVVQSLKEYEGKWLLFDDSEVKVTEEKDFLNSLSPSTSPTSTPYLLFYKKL

Regarding `CN1CCC2(CC1)CCN(C(=O)Oc1ccccc1)CC2`, the Potency in [1] is > 11.4 µM (inactive). The result in experiment [2], in [4], in experiment [5] and in experiment [8] was inactive. The Potency result in [3] and in experiment [6] was “inactive” each time. In experiment [7], the activity change, negative = inhibition was 2.73% (inactive). Further, the max response in experiment [7] (setting [16]) is 2.61%; in experiment [7] (setting [17]), 7.31%.
As to `O=C(Oc1ccccc1)N1CCC2(CCN(Cc3ccncc3)CC2)CC1`, the Potency in experiment [9] was > 20 µM (inactive); in [1], > 11.4 µM (inactive); in experiment [10], > 46 µM (inactive); in experiment [11] it was 3.98 µM (active). For the same molecule, the result in experiment [2], in [4], in experiment [5] and in experiment [8] was inactive. Moreover, the Potency result in [6] and in experiment [12] was “inactive” each time.
Take `CN1CCCC2(CCN(C(=O)Oc3ccccc3)CC2)C1`: the Potency in experiment [1] was > 11.4 µM (inactive); in [10], > 46 µM (inactive). The result in experiment [2], in [4] and in experiment [8] was inactive. For the same molecule, the Potency result in [6] was “inactive”. Further, the activity change, negative = inhibition in experiment [7] is -5.13% (inactive). Further, the values for the max response in [7] (setting [16]) and in experiment [7] (setting [17]) were 1.15% and -1.11%, respectively.
With `O=C(c1ccco1)N1CCC2(CC1)CN(Cc1ccncc1)C2`, the Potency in [9] is > 20 µM (inactive); in [1], > 11.4 µM (inactive). In addition, the result in experiment [2], in [4], in [5] and in experiment [8] was inactive. Further, the Potency entry in experiment [6] was “inactive”.
`O=C(Nc1ccccc1)N1CCC2(CC1)CCN(C(=O)Oc1ccccc1)CC2`: the Potency is > 20 µM (inactive) in experiment [9], > 11.4 µM (inactive) in [1], > 46 µM (inactive) in experiment [10] and 10 µM (active) in experiment [12]. Also, the result in experiment [2], in experiment [5] and in [8] was inactive. The Potency entry in [3], in [6] and in [14] was “inactive” throughout. Also, the activity change, negative = inhibition in [13] is 5.23% (inactive).
`O=C(O)C1=CCCN(CCOC(c2ccc(C(F)(F)F)cc2)c2ccc(C(F)(F)F)cc2)C1`: the Potency in experiment [10] is > 46 µM (inactive); in experiment [11] it was 2.51 µM (active). In addition, the Potency entry in [6], in experiment [12] and in experiment [15] was “inactive” throughout. The outcome in experiment [8] was inactive.
As to `O=C(Nc1cccc(F)c1)N1CC[C@@]2(CCCN(C(=O)Oc3ccccc3)C2)C1`, the values for the Potency in experiment [1], in experiment [3] and in experiment [10] were > 11.4 µM (inactive), 15.8 µM (active) and > 46 µM (inactive), respectively. For the same molecule, the outcome in experiment [2], in experiment [4], in experiment [5] and in experiment [8] was inactive. Moreover, the activity change, negative = inhibition was -6.58% (inactive) in [13] and 7.1% (inactive) in experiment [7]. Moreover, the Potency entry in experiment [12] is “inactive”. Also, the values for the max response in experiment [7] (setting [16]) and in experiment [7] (setting [17]) were 6.61% and 19.8%, respectively.
On to `CC(C)CN1CCC2(CC1)CCN(C(=O)Oc1ccccc1)CC2`, for which the values for the Potency in experiment [1] and in experiment [10] were > 11.4 µM (inactive) and > 46 µM (inactive), respectively. The result in experiment [2], in experiment [4], in experiment [5] and in [8] was inactive. Besides, the Potency entry in experiment [3] and in experiment [6] was “inactive” in each case. Besides, in [7], the activity change, negative = inhibition is 3.6% (inactive). Further, the max response in experiment [7] (setting [16]) is -4.31%; in experiment [7] (setting [17]) it was 1.23%.
`COC(=O)N1CCC2(CCCN(C)C2)CC1`: the Potency in experiment [1] was > 11.4 µM (inactive); in experiment [10], > 46 µM (inactive). Moreover, the outcome in experiment [2], in experiment [4] and in experiment [8] was inactive. Besides, the Potency entry in [3] and in [6] was “inactive” in each case. The activity change, negative = inhibition in experiment [7] was 0.789% (inactive). Also, the max response in [7] (setting [16]) came to 6.44%; in [7] (setting [17]), 8.69%.
